Data: the supplement of paper PMC6555819

How the values were obtained:
Test in all cases: PBM binding z-score (relative to random genomic background probes); higher = stronger binding; sequences stand for … in GC…GCGATTGACAGCGTAGAATGAAGG
[1] = system: FXR:RXRa (NR concentration 270 nM, RXRa partner concentration 90 nM)
How it was run: (§1)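 Scanned fluorescence from custom Agilent 4×180K protein-binding microarrays was regression-normalized. Binding z-scores use random background probes as reference. Ligand-free nuclear receptor dimers were incubated on the arrays for 1 h and detected with antibodies against each partner (one per run).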

[2] = system: LXRa:RXRa (NR concentration 270 nM, RXRa partner concentration 90 nM)
How it was run: as §1

[3] = system: LXRa homodimer (NR concentration 270 nM)
How it was run: as §1

[4] = system: LXRb:RXRa (NR concentration 270 nM, RXRa partner concentration 90 nM)
How it was run: as §1

[5] = system: PPARa:RXRa (NR concentration 270 nM, RXRa partner concentration 90 nM)
How it was run: as §1

[6] = system: PPARg:RXRa (NR concentration 180 nM, RXRa partner concentration 90 nM)
How it was run: as §1

[7] = system: PPARg:RXRa 270nM:90nM, anti-RXR (NR concentration 270 nM, RXRa partner concentration 90 nM)
How it was run: as §1

[8] = system: PPARg:RXRa 30nM:10nM, anti-RXR (NR concentration 30 nM, RXRa partner concentration 10 nM)
How it was run: as §1

[9] = system: PPARg:RXRa 90nM:30nM, anti-RXR (NR concentration 90 nM, RXRa partner concentration 30 nM)
How it was run: as §1

[10] = system: LXRb homodimer (NR concentration 270 nM)
How it was run: as §1

| Sequence | PBM binding z-score [1] | PBM binding z-score [2] | PBM binding z-score [3] | PBM binding z-score [4] | PBM binding z-score [5] | PBM binding z-score [6] | PBM binding z-score [7] | PBM binding z-score [8] | PBM binding z-score [9] | PBM binding z-score [10] |
| --- | --- | --- | --- | --- | --- | --- | --- | --- | --- | --- |
| CTATGTAGGTTAAGGGGGTCATTCACTTTGAAAG | 5.19 | 5.06 | 2.92 | 6.16 | 5.91 | 8.46 | 8.03 | 5.89 | 8.28 | – |
| TCGAGTAGGTTACGGGGGCATTCGGGGATGAAGA | 3.14 | 3.56 | 0.662 | 5.09 | 4.28 | 6.03 | 5.81 | 3.14 | 4.8 | – |
| CCGAGTAGGTTACGAGGGGACATTCAGTGCGAAT | 1.08 | 5.68 | 0.00926 | 3.05 | 1.68 | 2.07 | 2.15 | 0.304 | 1.13 | – |
| CTATGTAGGTTAAGGGCGTCATTCAGTTTGAAAG | 0.15 | 0.294 | -0.263 | 0.367 | 3.53 | 5.29 | 5.64 | 3.36 | 5.17 | – |
| TCGAGTAGGTTACGGGGGCATTGAGGGATGAAGA | 2.37 | 2.69 | 0.404 | 4.67 | 4.31 | 6.35 | 5.59 | 3.59 | 5.05 | – |
| CTATGTAGGTTAAGGGGGGCATTCAGTTTGAAAG | 3.22 | 3.64 | 1.74 | 6.04 | 4.85 | 8.88 | 7.37 | 6.02 | 7.7 | – |
| CCGAGTAGGTAACGAGGGGGCATTCAGTGCGAAT | 1.91 | 5.77 | 0.734 | 4.7 | 2.83 | 1.05 | 2.41 | 0.082 | 1.9 | – |
| CCGAGCAGGTTACGAGGGGGCATTCAGTGCGAAT | 2.35 | 7.31 | 1.46 | 6.07 | 3.01 | 0.89 | 1.95 | 0.464 | 1.36 | – |
| CCGAGTAGGTTACGAGGGGGCATCCAGTGCGAAT | 1.87 | 6.84 | 1.45 | 5.77 | 3.24 | 2.67 | 3.34 | 0.797 | 2.31 | – |
| CTATGTAGGTTAAGGGGGTCATTCAGTTTGAAAG | 5.62 | 5.08 | 3.54 | 6.24 | 6.31 | 9 | 7.99 | 6.08 | 8.01 | – |
| CTATGTAGCTTAAGGGGGTCATTCAGTTTGAAAG | 4.38 | 4.44 | 3.06 | 6.2 | 5.27 | 3.24 | 4.6 | 2.16 | 3.67 | – |
| CCGAGTAGGTTACGAGGGGGCATGCAGTGCGAAT | 1.91 | 6.78 | 0.861 | 5.49 | 3.35 | 2.46 | 3.3 | 0.783 | 2.32 | – |
| CCGAGTAAGTTACGAGGGGGCATTCAGTGCGAAT | 0.776 | 3.84 | 0.71 | 3.69 | 1.99 | -0.0159 | 1.15 | 0.0165 | 0.85 | – |
| TCGAGTTGGTTACGGGGGCATTCAGGGATGAAGA | 2.61 | 2.2 | 0.889 | 4.62 | 2.89 | 1.84 | 2.84 | 2.24 | 2.63 | – |
| CTATGTAGGTTAAGGGGTTCATTCAGTTTGAAAG | 2.03 | 3.21 | 2.34 | 3.8 | 4.75 | 7.11 | 6.53 | 4.01 | 6.09 | – |
| CCGAGTAGGTTACGAGGGGGCATTCTGTGCGAAT | 2.88 | 7.2 | 1.77 | 6.24 | 3.38 | 2.22 | 3.46 | 0.457 | 2.35 | – |
| CCGAGTAGGTTACGAGGGAGCATTCAGTGCGAAT | -0.0908 | 3.55 | -0.145 | 1.05 | 1.52 | 1.15 | 1.55 | 0.0513 | 0.563 | – |
| CAAAATAGGTCAAGAGGTCAAAGTCCGCTTCCCG | 7.64 | 6.57 | 6.23 | – | 6.57 | 9.42 | 8.19 | 6.55 | 8.11 | 2.46 |
| CCCAGTAGGTTACGAGGGGGCATTCAGTGCGAAT | 2.52 | 7.2 | 1.48 | 6.4 | – | 3.75 | 4.46 | 1.62 | 3.59 | – |
| CCTAGTTGGTCAAGGTCCCACACGCTATAGGTAC | 0.27 | 0.395 | 0.55 | – | 0.398 | 0.782 | 0.497 | -0.0168 | 0.409 | -0.02 |
| ACTAGTTGGTCAGCTGAGGTAACACACAATTCGG | 1.15 | -0.066 | 0.00608 | – | 0.41 | 0.76 | 0.156 | 0.214 | -0.00453 | 0.472 |
| CGTCCAAGGGCAATGCTAGGTCAGTGAAAGCATT | 0.683 | 2.37 | 0.414 | – | 0.934 | -0.00472 | 0.084 | -0.775 | -0.291 | -1.33 |
| CTATGTAGGTGAAGGGGGTCATTCAGTTTGAAAG | 4.41 | 4.45 | 1.53 | 5.87 | 6.36 | – | 8.53 | 7.28 | 8.98 | – |
| ATCGAAAGGTCGTGAGGTGAGTACACAGAAAGGC | 4.79 | 4.23 | 0.197 | – | 5.02 | 3.98 | 4.57 | 1.74 | 3.26 | 0.501 |
